Holding throughout (experiment): DAPPL (digital affinity profiling via proximity ligation, sequencing); 10 mM Tris-HCl pH 7.5, 50 mM NaCl, 1 mM DTT, 4% glycerol, room temperature, 30 min; GST-TFs on glutathione beads, 16-mer random dsDNA library, 0.1% formaldehyde crosslink after washing; high values mean tight binding
In experiment [1] the target is T1, FEV (Homo sapiens, UniProt Q99581 1-238).
T1 sequence: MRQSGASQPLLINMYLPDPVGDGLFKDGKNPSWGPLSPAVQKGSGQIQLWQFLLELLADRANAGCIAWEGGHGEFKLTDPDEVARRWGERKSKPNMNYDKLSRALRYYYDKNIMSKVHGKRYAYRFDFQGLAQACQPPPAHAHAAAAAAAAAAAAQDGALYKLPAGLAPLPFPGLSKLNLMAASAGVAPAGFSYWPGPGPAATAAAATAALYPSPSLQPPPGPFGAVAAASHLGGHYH
The following applies: protein: recombinant; tags: N-terminal GST; dsDNA, one strand shown. In outline: (§1)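 Each value of binding signal is a hexamer's read frequency for a factor divided by the same hexamer's frequency in the tag-only sample. Barcoded, bead-captured GST fusions of human transcription factors made in yeast were pooled with that sample and incubated with 200 nmole of a random double-stranded 16-mer DNA library in Tris/NaCl/DTT/glycerol buffer at room temperature for 30 min. Washing, 0.1% formaldehyde crosslinking, proximity ligation, PCR and Illumina NextSeq500 sequencing followed.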

The target in experiment [2] is ETV5 (Homo sapiens, UniProt P41161 1-510). Conditions: protein: recombinant; tags: N-terminal GST; dsDNA, one strand shown. In outline:
as §1

Experiment [3] concerns the target HSF1 (Homo sapiens, UniProt Q00613 1-529). The following applies: protein: recombinant; tags: N-terminal GST; chain copies: 3; dsDNA, one strand shown. In outline: as §1
In experiment [4] the target is T2, SPIC (Homo sapiens, UniProt Q8N5J4 1-248).
T2 sequence: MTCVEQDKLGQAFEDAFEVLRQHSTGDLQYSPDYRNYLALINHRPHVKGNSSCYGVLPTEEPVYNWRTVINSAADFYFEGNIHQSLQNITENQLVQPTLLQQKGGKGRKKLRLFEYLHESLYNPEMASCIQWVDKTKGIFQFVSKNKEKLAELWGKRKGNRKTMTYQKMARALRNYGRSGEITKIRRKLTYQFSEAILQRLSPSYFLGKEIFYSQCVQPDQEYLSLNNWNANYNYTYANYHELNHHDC
Conditions: protein: recombinant; tags: N-terminal GST; dsDNA, one strand shown. Put shortly:
as §1

The target of experiment [5] is ELF4 (Homo sapiens, UniProt Q99607 1-663). The following applies: protein: recombinant; tags: N-terminal GST; dsDNA, one strand shown. In outline: as §1
Experiment [6] has as its target T3, ELK4 (Homo sapiens, UniProt P28324-2 1-405).
T3 sequence: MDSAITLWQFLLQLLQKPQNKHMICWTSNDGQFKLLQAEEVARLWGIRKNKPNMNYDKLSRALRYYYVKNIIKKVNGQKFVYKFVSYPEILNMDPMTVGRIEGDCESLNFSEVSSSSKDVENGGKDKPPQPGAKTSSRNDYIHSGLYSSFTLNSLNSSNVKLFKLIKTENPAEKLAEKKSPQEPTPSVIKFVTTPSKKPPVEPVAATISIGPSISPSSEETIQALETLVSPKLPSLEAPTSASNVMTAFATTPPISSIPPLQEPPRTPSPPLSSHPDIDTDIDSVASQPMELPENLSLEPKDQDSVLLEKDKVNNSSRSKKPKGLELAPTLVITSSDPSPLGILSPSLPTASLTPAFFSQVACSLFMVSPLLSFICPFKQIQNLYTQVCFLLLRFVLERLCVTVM
Conditions: protein: recombinant; tags: N-terminal GST; dsDNA, one strand shown. In outline: as §1

Experiment [7] has as its target T4, ETV2 (Homo sapiens, UniProt O00321 1-342).
T4 sequence: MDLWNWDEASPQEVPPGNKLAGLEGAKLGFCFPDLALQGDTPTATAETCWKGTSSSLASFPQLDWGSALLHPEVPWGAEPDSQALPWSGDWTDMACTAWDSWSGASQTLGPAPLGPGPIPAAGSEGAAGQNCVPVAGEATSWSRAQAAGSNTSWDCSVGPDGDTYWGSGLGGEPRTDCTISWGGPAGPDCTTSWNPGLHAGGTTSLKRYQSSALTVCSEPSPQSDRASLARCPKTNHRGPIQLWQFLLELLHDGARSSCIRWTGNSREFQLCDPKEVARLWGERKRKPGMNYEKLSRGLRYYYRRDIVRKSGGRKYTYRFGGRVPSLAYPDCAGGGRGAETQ
The following applies: protein: recombinant; tags: N-terminal GST; dsDNA, one strand shown. Put shortly: as §1

The target in experiment [8] is T5, ELF3 (Homo sapiens, UniProt P78545 1-371).
T5 sequence: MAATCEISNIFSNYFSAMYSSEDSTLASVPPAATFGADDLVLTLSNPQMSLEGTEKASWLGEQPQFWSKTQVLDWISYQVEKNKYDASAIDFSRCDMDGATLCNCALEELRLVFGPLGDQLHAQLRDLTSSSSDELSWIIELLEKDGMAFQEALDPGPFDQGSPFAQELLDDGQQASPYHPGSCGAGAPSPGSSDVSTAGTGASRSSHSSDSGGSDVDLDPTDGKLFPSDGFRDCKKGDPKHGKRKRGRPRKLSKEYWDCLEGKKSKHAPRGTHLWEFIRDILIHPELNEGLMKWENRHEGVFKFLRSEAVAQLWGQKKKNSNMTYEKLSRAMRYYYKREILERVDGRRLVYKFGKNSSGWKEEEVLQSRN
The following applies: protein: recombinant; tags: N-terminal GST; dsDNA, one strand shown. In outline:
as §1

Experiment [9] addresses CRX (Homo sapiens, UniProt O43186 1-299). The following applies: protein: recombinant; tags: N-terminal GST; dsDNA, one strand shown. In outline: as §1
The target of experiment [10] is ETV1 (Homo sapiens, UniProt P50549 1-477). The following applies: protein: recombinant; tags: N-terminal GST; dsDNA, one strand shown. In outline: as §1
The target in experiment [11] is T6, ERF (Homo sapiens, UniProt P50548 1-548).
T6 sequence: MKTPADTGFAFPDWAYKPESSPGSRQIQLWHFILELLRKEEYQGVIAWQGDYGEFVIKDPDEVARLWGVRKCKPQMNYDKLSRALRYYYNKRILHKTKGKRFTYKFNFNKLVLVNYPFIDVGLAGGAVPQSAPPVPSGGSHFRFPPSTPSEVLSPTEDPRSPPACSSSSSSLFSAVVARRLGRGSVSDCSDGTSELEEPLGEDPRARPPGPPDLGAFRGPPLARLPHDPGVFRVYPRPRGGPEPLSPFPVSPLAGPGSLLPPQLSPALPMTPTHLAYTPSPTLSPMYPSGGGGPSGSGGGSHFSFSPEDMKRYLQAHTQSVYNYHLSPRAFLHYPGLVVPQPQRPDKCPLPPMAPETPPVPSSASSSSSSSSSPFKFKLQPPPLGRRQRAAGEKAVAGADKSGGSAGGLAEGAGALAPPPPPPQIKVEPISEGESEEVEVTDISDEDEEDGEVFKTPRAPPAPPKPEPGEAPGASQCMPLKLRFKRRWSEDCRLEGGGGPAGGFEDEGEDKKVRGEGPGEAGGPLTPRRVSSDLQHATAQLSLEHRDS
Conditions: protein: recombinant; tags: N-terminal GST; dsDNA, one strand shown. In outline:
as §1

In experiment [12] the target is T7, ETV3L (Homo sapiens, UniProt Q6ZN32 1-361).
T7 sequence: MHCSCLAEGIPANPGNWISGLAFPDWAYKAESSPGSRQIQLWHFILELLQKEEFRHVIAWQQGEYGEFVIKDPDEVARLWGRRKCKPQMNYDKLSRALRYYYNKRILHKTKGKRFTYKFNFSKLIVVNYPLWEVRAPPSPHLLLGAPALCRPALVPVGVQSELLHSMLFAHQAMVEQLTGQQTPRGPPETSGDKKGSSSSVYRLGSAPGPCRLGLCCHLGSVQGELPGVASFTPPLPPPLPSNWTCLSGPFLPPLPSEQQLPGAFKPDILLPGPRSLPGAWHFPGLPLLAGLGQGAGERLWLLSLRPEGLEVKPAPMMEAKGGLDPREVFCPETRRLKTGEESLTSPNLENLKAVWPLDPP
The following applies: protein: recombinant; tags: N-terminal GST; dsDNA, one strand shown. In outline:
as §1

The target in experiment [13] is T8, ETS2 (Homo sapiens, UniProt P15036 1-469).
T8 sequence: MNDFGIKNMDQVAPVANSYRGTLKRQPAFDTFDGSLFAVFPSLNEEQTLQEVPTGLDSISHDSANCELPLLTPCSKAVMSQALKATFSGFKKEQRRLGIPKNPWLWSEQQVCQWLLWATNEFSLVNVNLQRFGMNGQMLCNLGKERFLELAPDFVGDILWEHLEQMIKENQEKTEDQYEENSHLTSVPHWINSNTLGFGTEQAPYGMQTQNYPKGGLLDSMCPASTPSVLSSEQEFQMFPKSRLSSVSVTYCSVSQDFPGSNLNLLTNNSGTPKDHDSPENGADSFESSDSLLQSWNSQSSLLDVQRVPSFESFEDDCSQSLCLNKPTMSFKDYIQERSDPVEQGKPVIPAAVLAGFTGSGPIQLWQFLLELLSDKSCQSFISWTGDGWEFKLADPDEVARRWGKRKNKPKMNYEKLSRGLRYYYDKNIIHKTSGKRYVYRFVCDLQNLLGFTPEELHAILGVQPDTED
The following applies: protein: recombinant; tags: N-terminal GST; dsDNA, one strand shown. In outline:
as §1

Experiment [14] deals with T9, SPDEF (Homo sapiens, UniProt O95238 1-335).
T9 sequence: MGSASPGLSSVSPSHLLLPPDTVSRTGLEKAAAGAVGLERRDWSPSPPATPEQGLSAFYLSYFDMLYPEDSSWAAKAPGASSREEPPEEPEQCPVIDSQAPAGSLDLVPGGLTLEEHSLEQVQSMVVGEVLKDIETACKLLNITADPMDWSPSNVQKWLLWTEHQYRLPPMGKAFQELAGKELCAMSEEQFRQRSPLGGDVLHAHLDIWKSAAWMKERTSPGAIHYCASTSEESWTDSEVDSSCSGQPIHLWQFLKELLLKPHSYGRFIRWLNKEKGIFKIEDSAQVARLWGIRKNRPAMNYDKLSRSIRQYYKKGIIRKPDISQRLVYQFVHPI
The following applies: protein: recombinant; tags: N-terminal GST; dsDNA, one strand shown. Put shortly: as §1

Experiment [15] concerns the target T10, ETV7 (Homo sapiens, UniProt Q9Y603 1-341).
T10 sequence: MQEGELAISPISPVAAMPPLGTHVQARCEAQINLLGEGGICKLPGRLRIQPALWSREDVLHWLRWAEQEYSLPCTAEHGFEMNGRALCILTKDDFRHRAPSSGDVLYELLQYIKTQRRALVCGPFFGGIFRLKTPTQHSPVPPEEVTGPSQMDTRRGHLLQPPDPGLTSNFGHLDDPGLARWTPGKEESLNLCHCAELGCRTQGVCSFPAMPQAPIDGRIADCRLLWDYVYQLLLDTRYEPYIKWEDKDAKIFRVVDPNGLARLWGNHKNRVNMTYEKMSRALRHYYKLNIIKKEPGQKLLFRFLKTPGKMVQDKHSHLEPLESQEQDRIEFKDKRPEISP
The following applies: protein: recombinant; tags: N-terminal GST; dsDNA, one strand shown. Put shortly: as §1

Experiment [16] addresses T11, ELF5 (Homo sapiens, UniProt Q9UKW6-2 1-255).
T11 sequence: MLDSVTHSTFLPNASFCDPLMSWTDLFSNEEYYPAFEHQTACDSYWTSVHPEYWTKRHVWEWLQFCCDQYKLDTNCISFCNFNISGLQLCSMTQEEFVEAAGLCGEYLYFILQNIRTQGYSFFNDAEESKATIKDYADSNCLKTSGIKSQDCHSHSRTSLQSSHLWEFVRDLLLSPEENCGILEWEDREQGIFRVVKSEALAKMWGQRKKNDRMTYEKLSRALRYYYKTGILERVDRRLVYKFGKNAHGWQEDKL
The following applies: protein: recombinant; tags: N-terminal GST; dsDNA, one strand shown. In outline: as §1

The target in experiment [17] is T12, ETV3 (Homo sapiens, UniProt P41162-2 1-143).
T12 sequence: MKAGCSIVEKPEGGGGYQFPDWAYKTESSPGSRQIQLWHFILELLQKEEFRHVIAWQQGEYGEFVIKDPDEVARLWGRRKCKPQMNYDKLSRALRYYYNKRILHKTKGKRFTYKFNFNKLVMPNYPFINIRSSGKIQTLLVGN
Conditions: protein: recombinant; tags: N-terminal GST; dsDNA, one strand shown. In outline: as §1

Experiment [18] deals with ETV6 (Homo sapiens, UniProt P41212 1-452). The following applies: protein: recombinant; tags: N-terminal GST; dsDNA, one strand shown. Put shortly: as §1
Chain of ETV6 (P41212 whole entry): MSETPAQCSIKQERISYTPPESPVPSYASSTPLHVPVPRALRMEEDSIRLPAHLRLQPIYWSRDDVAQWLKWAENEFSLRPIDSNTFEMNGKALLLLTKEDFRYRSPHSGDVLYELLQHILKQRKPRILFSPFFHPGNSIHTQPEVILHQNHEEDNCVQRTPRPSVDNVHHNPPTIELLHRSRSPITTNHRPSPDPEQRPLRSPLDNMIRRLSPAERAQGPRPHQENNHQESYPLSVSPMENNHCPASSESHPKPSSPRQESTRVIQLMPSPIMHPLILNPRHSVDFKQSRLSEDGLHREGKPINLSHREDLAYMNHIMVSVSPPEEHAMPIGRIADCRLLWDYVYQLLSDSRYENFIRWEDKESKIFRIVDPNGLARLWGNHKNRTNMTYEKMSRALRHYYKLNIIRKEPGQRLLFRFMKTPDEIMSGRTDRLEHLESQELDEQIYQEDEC

Chain of ETV5 (P41161 whole entry): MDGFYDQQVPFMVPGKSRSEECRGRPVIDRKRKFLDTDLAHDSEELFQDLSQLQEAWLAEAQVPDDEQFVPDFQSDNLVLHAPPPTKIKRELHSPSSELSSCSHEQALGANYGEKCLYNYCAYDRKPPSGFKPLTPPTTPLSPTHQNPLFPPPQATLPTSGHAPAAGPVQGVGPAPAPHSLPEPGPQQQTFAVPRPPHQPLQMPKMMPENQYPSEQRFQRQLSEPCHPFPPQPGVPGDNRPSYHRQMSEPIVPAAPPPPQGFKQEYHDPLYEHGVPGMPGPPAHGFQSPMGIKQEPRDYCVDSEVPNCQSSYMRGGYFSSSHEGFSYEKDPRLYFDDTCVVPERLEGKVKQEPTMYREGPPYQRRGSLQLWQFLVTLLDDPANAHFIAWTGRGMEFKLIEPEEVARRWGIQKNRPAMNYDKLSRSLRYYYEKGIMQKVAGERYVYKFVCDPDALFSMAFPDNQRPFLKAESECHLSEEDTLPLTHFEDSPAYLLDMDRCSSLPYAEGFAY
Chain of ETV1 (P50549 whole entry): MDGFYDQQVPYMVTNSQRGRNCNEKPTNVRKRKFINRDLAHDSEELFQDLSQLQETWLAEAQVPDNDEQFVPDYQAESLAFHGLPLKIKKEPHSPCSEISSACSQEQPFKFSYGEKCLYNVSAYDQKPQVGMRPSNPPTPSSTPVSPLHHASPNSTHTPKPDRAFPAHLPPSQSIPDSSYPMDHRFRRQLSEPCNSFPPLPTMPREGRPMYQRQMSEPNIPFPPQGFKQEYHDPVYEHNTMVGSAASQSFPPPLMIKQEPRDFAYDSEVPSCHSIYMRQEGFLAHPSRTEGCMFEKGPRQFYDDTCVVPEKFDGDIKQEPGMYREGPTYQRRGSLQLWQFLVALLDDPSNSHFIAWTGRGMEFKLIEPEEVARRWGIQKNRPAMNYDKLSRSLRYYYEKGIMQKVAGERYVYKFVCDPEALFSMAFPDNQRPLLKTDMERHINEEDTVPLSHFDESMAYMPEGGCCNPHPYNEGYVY
Chain of CRX (O43186 whole entry): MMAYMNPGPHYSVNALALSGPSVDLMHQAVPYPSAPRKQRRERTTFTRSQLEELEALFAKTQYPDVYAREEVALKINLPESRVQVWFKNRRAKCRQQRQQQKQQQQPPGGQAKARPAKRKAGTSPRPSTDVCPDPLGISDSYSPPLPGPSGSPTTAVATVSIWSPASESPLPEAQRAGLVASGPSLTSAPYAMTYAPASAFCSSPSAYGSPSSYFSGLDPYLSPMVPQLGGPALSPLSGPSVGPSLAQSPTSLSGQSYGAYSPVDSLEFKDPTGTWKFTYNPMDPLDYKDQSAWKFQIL
Chain of ELF4 (Q99607 whole entry): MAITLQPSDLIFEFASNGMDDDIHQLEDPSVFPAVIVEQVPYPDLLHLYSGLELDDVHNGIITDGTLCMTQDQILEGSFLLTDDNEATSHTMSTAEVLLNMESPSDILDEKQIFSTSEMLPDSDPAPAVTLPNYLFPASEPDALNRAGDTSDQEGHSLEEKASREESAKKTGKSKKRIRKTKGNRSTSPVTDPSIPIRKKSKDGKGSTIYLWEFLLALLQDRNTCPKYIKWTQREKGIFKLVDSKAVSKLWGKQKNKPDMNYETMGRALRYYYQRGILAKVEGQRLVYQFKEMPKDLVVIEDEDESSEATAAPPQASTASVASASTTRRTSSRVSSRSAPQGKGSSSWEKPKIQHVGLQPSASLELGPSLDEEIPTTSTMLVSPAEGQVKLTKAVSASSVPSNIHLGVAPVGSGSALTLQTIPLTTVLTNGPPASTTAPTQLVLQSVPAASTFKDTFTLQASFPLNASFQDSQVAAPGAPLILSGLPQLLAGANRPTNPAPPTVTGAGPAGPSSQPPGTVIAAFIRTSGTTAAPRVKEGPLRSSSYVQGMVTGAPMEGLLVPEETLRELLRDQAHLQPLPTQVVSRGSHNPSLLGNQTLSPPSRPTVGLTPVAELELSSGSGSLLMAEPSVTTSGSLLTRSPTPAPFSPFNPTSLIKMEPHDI
Chain of HSF1 (Q00613 whole entry): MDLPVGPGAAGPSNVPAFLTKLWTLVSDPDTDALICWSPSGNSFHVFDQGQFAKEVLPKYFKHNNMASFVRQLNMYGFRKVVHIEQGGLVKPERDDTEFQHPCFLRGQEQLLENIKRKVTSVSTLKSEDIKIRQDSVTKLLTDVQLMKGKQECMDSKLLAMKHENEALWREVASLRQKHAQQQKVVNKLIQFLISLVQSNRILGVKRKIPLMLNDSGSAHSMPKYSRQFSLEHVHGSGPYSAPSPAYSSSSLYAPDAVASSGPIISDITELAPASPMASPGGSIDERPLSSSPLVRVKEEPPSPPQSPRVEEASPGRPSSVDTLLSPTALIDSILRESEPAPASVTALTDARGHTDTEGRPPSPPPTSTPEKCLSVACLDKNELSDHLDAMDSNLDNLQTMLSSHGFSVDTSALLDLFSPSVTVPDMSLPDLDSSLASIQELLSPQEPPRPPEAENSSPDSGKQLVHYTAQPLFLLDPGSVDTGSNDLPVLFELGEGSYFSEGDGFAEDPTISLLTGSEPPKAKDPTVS

Turning to CTTGCG, the binding signal was 1.32 fold enrichment (6-mer frequency, TF over GST control) in [1]; 1.36 fold enrichment (6-mer frequency, TF over GST control) in experiment [2]; 1.26 fold enrichment (6-mer frequency, TF over GST control) in experiment [3]; 1.3 fold enrichment (6-mer frequency, TF over GST control) in [4]; 1.27 fold enrichment (6-mer frequency, TF over GST control) in experiment [5]; 1.51 fold enrichment (6-mer frequency, TF over GST control) in experiment [6]. In addition, the binding signal in [7] is 1.29 fold enrichment (6-mer frequency, TF over GST control); in experiment [8], 1.46 fold enrichment (6-mer frequency, TF over GST control); in experiment [9] it was 1.13 fold enrichment (6-mer frequency, TF over GST control); in experiment [10], 1.41 fold enrichment (6-mer frequency, TF over GST control); in [11] it was 1.41 fold enrichment (6-mer frequency, TF over GST control); in experiment [12], 1.39 fold enrichment (6-mer frequency, TF over GST control). The binding signal in [13] was 1.28 fold enrichment (6-mer frequency, TF over GST control); in experiment [14] it was 1.25 fold enrichment (6-mer frequency, TF over GST control); in [15] it was 1.3 fold enrichment (6-mer frequency, TF over GST control); in [16], 1.28 fold enrichment (6-mer frequency, TF over GST control); in experiment [17], 1.42 fold enrichment (6-mer frequency, TF over GST control); in experiment [18], 1.37 fold enrichment (6-mer frequency, TF over GST control).

(Values after publication PMC7862700, “An all-to-all approach to the identification of sequence-specific readers for epigenetic DNA modifications on cytosine”.)
